Rab9 promoter act = activates the Rab9 promoter; Huh7 Rab9 promoter-luciferase reporter, luminescence, 24 h; Potency, µM (doses to about 9.22 µM), inactives show at the top dose activation, negative = inhibition, usual class: activators; 320,000 tested, 2.8% active; AID 485297; note: % of control where 0% means no effect; nearly all actives have a fitted effect of over 60% in size
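Measured in stably transfected Huh7 cells bearing a Rab9 promoter–luciferase construct: 24 h compound treatment at 37 °C, followed by luminescence detection.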
FLuc counter = counter-screen for miR-21 project: firefly luciferase inhibitors or activators. purified FLuc, Km substrates, luminescence inhibition. 360,000 tested, 6.9% active. P08659. Potency, µM (titrated, usually from 57.5 µM), for inactives: top-dose activity change, negative = inhibition, hits mostly inhibitors;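 note: plate controls were vehicle for no effect and reference inhibitor for full effect; nearly all actives have a fitted effect of over 55% in size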
Target sequence (P08659 whole entry, looked up): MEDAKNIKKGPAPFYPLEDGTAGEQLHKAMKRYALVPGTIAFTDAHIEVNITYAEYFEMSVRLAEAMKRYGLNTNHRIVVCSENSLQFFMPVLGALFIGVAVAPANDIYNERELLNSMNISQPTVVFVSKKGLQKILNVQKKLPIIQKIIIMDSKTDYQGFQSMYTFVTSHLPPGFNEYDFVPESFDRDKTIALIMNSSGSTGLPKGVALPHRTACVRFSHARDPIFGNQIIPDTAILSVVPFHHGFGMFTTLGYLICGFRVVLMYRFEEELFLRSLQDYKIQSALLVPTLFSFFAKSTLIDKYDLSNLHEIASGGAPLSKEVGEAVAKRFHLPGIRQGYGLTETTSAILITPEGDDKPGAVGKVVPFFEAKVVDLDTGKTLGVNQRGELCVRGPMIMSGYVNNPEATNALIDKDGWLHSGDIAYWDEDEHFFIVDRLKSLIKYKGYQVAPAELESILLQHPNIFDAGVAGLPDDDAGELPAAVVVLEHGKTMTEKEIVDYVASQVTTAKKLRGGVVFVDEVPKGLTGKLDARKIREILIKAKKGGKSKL
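Purified P. pyralis luciferase, 10 nM final, with Km-level 10 uM D-luciferin and 10 uM ATP in 50 mM Tris acetate pH 7.5, 10 mM Mg acetate, 0.01% Tween-20, 0.05% BSA; 6-point qHTS titration about 60 µM downward; luminescence read.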
NPC1 promoter act = activates the NPC1 promoter; Huh7 NPC1 promoter luciferase reporter, 24 h; Potency, µM (top dose mostly 9.22 µM), for inactives: at the top dose activation, hits mostly activators; 320,000 tested, 2.4% active; AID 485313; note: % of control where 0% means no effect; nearly all actives have a fitted effect of over 60% in size
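Cells: Huh7 expressing luciferase under the NPC1 promoter, 1500/well. Seeded 2 h, compound added, incubated 24 h at 37 °C. Luciferase reagent, 10 min ambient, then luminescence.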
ELG1 genotox = inducers of genotoxicity in HEK293T ELG1-luciferase cells. 330,000 tested, 1.3% active. HEK293T ELG1-luciferase reporter, luminescence, 16 h. Potency, µM (top dose mostly 46 µM), for inactives: at the top dose activity change, positive = activation, most hits filed as activators; note: % of control where 0% means no effect; nearly all actives have a fitted effect of over 60% in size
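Reporter readout depends on ELG1 protein level, which increases with genetic stress. After 16 hr compound exposure at 37 °C, luciferase activity was quantified using ONE-Glo.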
SMN2 splice enh = enhancers of SMN2 splice variant expression. 210,000 tested, 2.8% active. Potency, µM (highest dose often 46.1 µM), without a hit: top-dose activity change, positive = activation, usual class: activators. AID 1458. HEK293 SMN2-luciferase splicing reporter, luminescence, 30-36 h; note: % of control where 0% means no effect; nearly all actives have a fitted effect of over 55% in size
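HEK293 cells carry an SMN2 minigene-luciferase reporter in which exon 7 inclusion puts luciferase in frame. Cells were seeded at 2000 cells/well, attached for 10-12 hours, then exposed to compounds for 30-36 hours at 37C before ONE-Glo luminescence.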
Starred values were filed as active, the others as inactive; [ ] = another dose, or the depositor's remark. Most compounds without a hit are left out; they make up all but 7.5% or so of the library. Calls come from the whole dose curve; as a rule, active = well fitted curve in the direction sought with a large enough effect; inconclusive = small, poorly fitted or top-dose-only effect, or another doubt; inactive = no such curve, though single readings can be large; an effect the other way counts as inactive or inconclusive. Potency is the fitted concentration of half-maximal effect.

What do the screens show for `O=C(C[n+]1cc(-c2ccccc2)n2c1CCC2)N1c2ccccc2Sc2ccccc21`?
Rab9 promoter act: -1%; FLuc counter: 2%; NPC1 promoter act: -2%; ELG1 genotox: -6%; SMN2 splice enh: -18%

How did FC(F)Sc1ccc(NC(=S)NCC2CCCCC2)cc1 do in these assays?
Rab9 promoter act: 8%; FLuc counter: 24µM*; NPC1 promoter act: 8%; ELG1 genotox: inconclusive; SMN2 splice enh: 25%

Results for N/C(=N\OC(=O)C(c1ccccc1)c1ccccc1)c1cccnc1 ?
Rab9 promoter act: -2%; FLuc counter: 0%; NPC1 promoter act: 1%; ELG1 genotox: 1%; SMN2 splice enh: -6%

Results for CC(C)(C)c1ccc(Cn2cnc(-c3ccc([N+](=O)[O-])cc3)c2)cc1 ?
Rab9 promoter act: inconclusive; FLuc counter: 19µM*; NPC1 promoter act: inconclusive; ELG1 genotox: inconclusive; SMN2 splice enh: 27%

Results for O=C(CNC(=O)c1cccs1)c1ccc(Cl)cc1 ?
Rab9 promoter act: 0.5µM*; FLuc counter: 6µM*; NPC1 promoter act: 1.1µM*; ELG1 genotox: inconclusive

How did Nc1ccccc1-c1nc2ccccc2[nH]c1=O do in these assays?
Rab9 promoter act: inconclusive; FLuc counter: 24µM*; NPC1 promoter act: inconclusive; ELG1 genotox: 7%

Results for COc1ccc(/C=C/CN2CCC(CO)(Cc3ccccc3Cl)CC2)cc1 ?
Rab9 promoter act: -1%; FLuc counter: -1%; NPC1 promoter act: 3%; ELG1 genotox: 2%; SMN2 splice enh: -21%

Results for Cc1ccc(C)c(Nc2nn3c(=O)c4ccc(C(=O)NCc5cccs5)cc4nc3s2)c1 ?
FLuc counter: -6%

How did COc1ccccc1Nc1cc(C(=O)NCc2cccnc2)c2ccccc2n1 do in these assays?
Rab9 promoter act: 4%; FLuc counter: 8.5µM*; NPC1 promoter act: -2%; ELG1 genotox: 0%

How did Cc1cccc(NC(=O)c2ccc(NC(=O)c3ccccc3Br)cc2)c1 do in these assays?
Rab9 promoter act: -1%; FLuc counter: -17%; NPC1 promoter act: 2%; ELG1 genotox: -15%

What do the screens show for `CC(C)(C)C(=O)N/C(N)=N/c1nc2ccccc2o1`?
Rab9 promoter act: 0.45µM*; FLuc counter: 3%; NPC1 promoter act: 0.89µM*; ELG1 genotox: inconclusive

How did CCn1c(SCC(=O)Nc2ccc(N3CCOCC3)c(Cl)c2)nnc1-c1ccc(N)cc1 do in these assays?
Rab9 promoter act: 2%; FLuc counter: 13µM*; NPC1 promoter act: 2%; ELG1 genotox: 2%; SMN2 splice enh: -16%

What do the screens show for `Cc1ccc(N=c2oc3cc(O)ccc3cc2C(N)=O)cc1`?
Rab9 promoter act: 4.5µM*; FLuc counter: 19µM*; NPC1 promoter act: inconclusive; ELG1 genotox: -2%

What do the screens show for `COc1ccc2c(c1)-c1nc(NC(=O)c3ccc(OC)c(Br)c3)sc1CC2`?
FLuc counter: -2%; SMN2 splice enh: -22%

Results for O=C(O)NCc1ccccc1 (tested in a mixture with another compound) ?
SMN2 splice enh: -10%[9.22 µM]

How did CN(Cc1ccc(C(F)(F)F)cc1)C(=O)C1CC(=O)N(Cc2ccco2)C1 (centres undefined) do in these assays?
ELG1 genotox: 0%

What do the screens show for `Cc1cccc(NC(=O)c2cnc3sccn3c2=O)c1`?
Rab9 promoter act: 0.45µM*; FLuc counter: 3.4µM*; NPC1 promoter act: 0.89µM*; ELG1 genotox: inconclusive

How did CCOC(=O)c1csc(NC(=O)c2cc3ccccc3o2)n1 do in these assays?
Rab9 promoter act: inconclusive; FLuc counter: 3.4µM*; NPC1 promoter act: inconclusive; ELG1 genotox: inconclusive

What do the screens show for `CCN(c1ccc(NC(=O)COC(=O)c2cc3ccccc3oc2=O)cc1)C(C)C`?
Rab9 promoter act: -2%; FLuc counter: inconclusive; NPC1 promoter act: -11%; ELG1 genotox: -1%; SMN2 splice enh: -4%

Results for CCOC(=O)C1=C(COC(=O)/C=C/c2ccc(O)c(OC)c2)NC(=O)NC1C (centres undefined) ?
Rab9 promoter act: -5%; FLuc counter: 1%; NPC1 promoter act: 0%; ELG1 genotox: 3%

How did COc1ccc(-c2nc(/C=C3\C(C)=Nc4ccccc43)c(O)o2)cc1 do in these assays?
Rab9 promoter act: -5%; FLuc counter: inconclusive; NPC1 promoter act: -3%; ELG1 genotox: 3%; SMN2 splice enh: -2%

How did Nc1ccccc1C(=O)NNc1c2ccccc2nc2ccccc12 do in these assays?
Rab9 promoter act: -7%; FLuc counter: 19µM*; NPC1 promoter act: 3%; ELG1 genotox: 5%

Results for Nc1c(-c2ccc(Cl)cc2)cnn1-c1ccccc1 ?
Rab9 promoter act: 0.89µM*; FLuc counter: 4.8µM*; NPC1 promoter act: 2.2µM*; ELG1 genotox: 6.5µM*

Results for Cc1ccc2nc(-c3ccccc3)cc(C(=O)N3CCN(c4ccccc4O)CC3)c2c1 ?
Rab9 promoter act: 4%; FLuc counter: 13µM*; NPC1 promoter act: 14%; ELG1 genotox: -28%

Results for O=C(COc1ccccc1[N+](=O)[O-])Nc1ccc2c(c1)OCO2 ?
Rab9 promoter act: 2.2µM*; FLuc counter: 4.8µM*; NPC1 promoter act: 2.5µM*; ELG1 genotox: 9.2µM*; SMN2 splice enh: 13µM*

How did Cc1cccc(NC(=O)CS(=O)(=O)c2nc(-c3ccccc3)cn2-c2cccc(Cl)c2)c1C do in these assays?
FLuc counter: 4%; SMN2 splice enh: 28%

Results for CCn1c(Cn2nnc(-c3ccccc3)n2)nnc1SCC(=O)Nc1cccc(C(C)=O)c1 ?
Rab9 promoter act: 7%; FLuc counter: -2%; NPC1 promoter act: 0%; ELG1 genotox: -4%; SMN2 splice enh: -7%

What do the screens show for `CCOC(=O)c1nn(-c2cc(C(=O)OC)cc(C(=O)OC)c2)cc1O`?
Rab9 promoter act: -3%; FLuc counter: 2%; NPC1 promoter act: -2%; ELG1 genotox: 4%; SMN2 splice enh: 2%

How did CN(/N=C/c1ccc2c(c1)OCO2)c1ccccc1 do in these assays?
Rab9 promoter act: 2.8µM*; FLuc counter: 6.7µM*; NPC1 promoter act: 4µM*; ELG1 genotox: inconclusive; SMN2 splice enh: 20µM*

How did O=C(NNc1ncnc2ccccc12)c1cccc(Cl)c1 do in these assays?
Rab9 promoter act: 1.8µM*; FLuc counter: 2.7µM*; NPC1 promoter act: inconclusive; ELG1 genotox: inconclusive

What do the screens show for `COc1ccccc1C1CCN(Cc2cccc(C(=O)N3CCC(O)CC3)c2)CC1`?
Rab9 promoter act: -1%; FLuc counter: 1%; NPC1 promoter act: -2%; ELG1 genotox: 0%

What do the screens show for `CCCCc1ccc(NC(=S)Nc2ccc(Nc3ccc(OC)cc3)cc2)cc1`?
Rab9 promoter act: -4%; FLuc counter: 1%; NPC1 promoter act: 0%; ELG1 genotox: -6%; SMN2 splice enh: -31%

Results for Cc1c(C)n(CCc2ccccc2)c2ncnc(NCCCO)c12 ?
Rab9 promoter act: 1.6µM*; FLuc counter: 11µM*; NPC1 promoter act: 1.8µM*; ELG1 genotox: inconclusive
